Records with an inconclusive call do not appear. Calls of active or inactive are those of the source. The calls were made as follows: active = hit-call score of the fitted dose curve at least 0.9, where 1 is the maximum; inactive = score below 0.9.
Read-out: Cytochrome P450 2C9 (Homo sapiens) (UniProt P11712)
Assay: CLD_CYP2C9_48hr: CellzDirect (CLD) Gene Expression Assay for xenobiotic metabolism (CYP2C9) at 48 hours (AID 2283701)
Experimental: CLD_48hr is a cell-based, multiplexed-readout assay that uses hepatocyte, a human liver primary cell, with measurements taken at 48 hours after chemical dosing in a 96-well plate.CLD_CYP2C9_48hr is one of 16 assay component(s) measured or calculated from the CLD_48hr assay. It is designed to make measurements of mRNA induction, a form of inducible reporter, as detected with chemiluminescence signals by Quantitative Nuclease Protection Assay (qNPA) technology.Data from the assay component CLD_CYP2C9_48hr was analyzed at the endpoint, CLD_CYP2C9_48hr, in the positive analysis fitting direction relative to DMSO as the negative control and baseline of activity. Using a type of inducible reporter, gain-of-signal activity can be used to understand changes in the reporter gene as they relate to the gene CYP2C9. Furthermore, this assay endpoint can be referred to as a primary readout. To generalize the intended target to other relatable targets, this assay endpoint is annotated to the cyp intended target family, where subfamily is xenobiotic metabolism.
Human hepatocyte cultures were treated daily for two consecutive days with fresh dosing solutions containing appropriate concentrations of the 320 ToxCast chemicals (chemical identities were blinded to CellzDirect and other ToxCast collaborators), vehicle control (0.2% DMSO), and positive control inducers as summarized in Table 1. Due to the large number of treatment groups and chemicals examined, the ToxCast chemicals were divided into two groups (spanning two independent cultures of hepatocytes from separate donor preparations (Hu778: ToxCast plates 1 and 2; Hu776: ToxCast plates 3 and 4). Each preparation of human hepatocyte cultures was treated with respective vehicle control, medium only control, set of six positive controls/reference chemicals for the five hepatic receptor pathways, and a subset of eight of the ToxCast chemicals (indoxacarb, pyrithiobac-sodium, norflurazon, cyhalofop-butyl, methomyl, thiram, acetochlor, and propiconazole). These replicate data, coupled with internal replicates designed within the blinded ToxCast chemical library, provided additional data to evaluate interindividual differences between hepatocyte preparations and their potential impact on chemical profiles.Cell morphology and integrity were evaluated using phase-contrast microscopy as an indicator of hepatocyte cell health (Tyson & Green, 1987). Cultures for each treatment group (i.e., media, vehicle [0.2% DMSO], positive control inducers [multiple concentrations], and the ToxCast chemicals [multiple concentrations]) were observed and cell morphology was assessed relative to vehicle control cultures at each harvest time point (0, 6, 24, or 48 h). […] Images were evaluated at the conclusion of the study to assess changes in cell integrity and account for the effects of chemical exposure on uncharacteristic changes in concentration-dependent gene expression profiles. The results from these determinations of apparent cytotoxicity were annotated (yes/no) alongside the corresponding qNPA data for reference.At the conclusion of each treatment period, hepatocyte cultures (96-well) were washed with 1 volume of HBSS, lysed by addition of 25 ul ArrayPlate lysis buffer (HTG, Tucson, AZ), and 70 ul/well of Denaturation Oil, denatured by incubation at 95C for 10 min, and frozen at approximately -70C until analysis by nuclease protection assay (qNPA) (Roberts et al., 2007). For qNPA analysis, cell lysates were thawed at 50C for approximately 30 min, qNPA probes were added, and samples were incubated at 95C for 10 min to begin the detection process by denaturing the target RNA, dissociating the duplexes and secondary structure hybridization. At the conclusion of the hybridization period, S1 nuclease reagent was added to each sample to digest all nonprotected nucleotides at 50C for 60-90 min. […]

| SMILES | outcome |
| --- | --- |
| Cc1cc(Cl)ccc1OCC(=O)O | inactive |
| CCCCOC(=O)c1ccccc1C(=O)OCCCC | inactive |
| C#CCOS(=O)OC1CCCCC1Oc1ccc(C(C)(C)C)cc1 (stereo not drawn) | inactive |
| COC(=O)C(C)Oc1ccc(Oc2ccc(Cl)cc2Cl)cc1 (stereo not drawn) | inactive |
| COc1nc(C)nc(NC(=O)NS(=O)(=O)c2ccccc2Cl)n1 | inactive |
| CCNc1nc(Cl)nc(NC(C)C)n1 | inactive |
| CC(C)Oc1cc(-n2nc(C(C)(C)C)oc2=O)c(Cl)cc1Cl | inactive |
| COP(N)(=O)SC (stereo not drawn) | inactive |
| CCOC(=O)C(Cl)Cc1cc(-n2nc(C)n(C(F)F)c2=O)c(F)cc1Cl (stereo not drawn) | inactive |
| O=C(O)c1nc(Cl)ccc1Cl | inactive |
| COc1cnc(OC)n2nc(NS(=O)(=O)c3c(OCC(F)F)cccc3C(F)(F)F)nc12 | inactive |
| COc1nc(C)nc(NC(=O)NS(=O)(=O)c2ccccc2CCC(F)(F)F)n1 | inactive |
| CC(Oc1ccc(Cl)cc1Cl)C(=O)O (stereo not drawn) | inactive |
| COc1nc(NC(C)C)nc(NC(C)C)n1 | inactive |
| O=C(O)COc1nc(Cl)c(Cl)cc1Cl | inactive |
| COc1ccc(C(c2ccc(OC)cc2)C(Cl)(Cl)Cl)cc1 | inactive |
| COC(=O)c1ccccc1C(=O)OC | inactive |
| CO/C=C(/C(=O)OC)c1ccccc1Oc1cc(Oc2ccccc2C#N)ncn1 | inactive |
| C=CCC1=C(C)[C@@H](OC(=O)[C@@H]2[C@@H](C=C(C)C)C2(C)C)CC1=O | inactive |
| Fc1ccc(Oc2ccnc3cc(Cl)cc(Cl)c23)cc1 | inactive |
| CC(C)(C)c1ccc(CSc2cnn(C(C)(C)C)c(=O)c2Cl)cc1 | inactive |
| CCON=C(CC)C1=C(O)CC(c2c(C)cc(C)cc2C)CC1=O (stereo not drawn) | inactive |
| COP(=S)(OC)Oc1nc(Cl)c(Cl)cc1Cl | inactive |
